Holding throughout (set-up): scale not given: direction of the effect not stated beside the values
In test [1] the target is Protein translocase subunit SecA (Escherichia coli (strain K12)) (UniProt P10408). Nature of the test: Assay to Identify E. coli SecA ATPase Inhibitors. In kind it is functional. The conditions noted are these: 30 µM.
For test [2], the target named is T1, Ubiquitin-activating enzyme e1, putative (Leishmania donovani (strain BPK282A1)) (UniProt E9BSI1).
T1 sequence (whole entry): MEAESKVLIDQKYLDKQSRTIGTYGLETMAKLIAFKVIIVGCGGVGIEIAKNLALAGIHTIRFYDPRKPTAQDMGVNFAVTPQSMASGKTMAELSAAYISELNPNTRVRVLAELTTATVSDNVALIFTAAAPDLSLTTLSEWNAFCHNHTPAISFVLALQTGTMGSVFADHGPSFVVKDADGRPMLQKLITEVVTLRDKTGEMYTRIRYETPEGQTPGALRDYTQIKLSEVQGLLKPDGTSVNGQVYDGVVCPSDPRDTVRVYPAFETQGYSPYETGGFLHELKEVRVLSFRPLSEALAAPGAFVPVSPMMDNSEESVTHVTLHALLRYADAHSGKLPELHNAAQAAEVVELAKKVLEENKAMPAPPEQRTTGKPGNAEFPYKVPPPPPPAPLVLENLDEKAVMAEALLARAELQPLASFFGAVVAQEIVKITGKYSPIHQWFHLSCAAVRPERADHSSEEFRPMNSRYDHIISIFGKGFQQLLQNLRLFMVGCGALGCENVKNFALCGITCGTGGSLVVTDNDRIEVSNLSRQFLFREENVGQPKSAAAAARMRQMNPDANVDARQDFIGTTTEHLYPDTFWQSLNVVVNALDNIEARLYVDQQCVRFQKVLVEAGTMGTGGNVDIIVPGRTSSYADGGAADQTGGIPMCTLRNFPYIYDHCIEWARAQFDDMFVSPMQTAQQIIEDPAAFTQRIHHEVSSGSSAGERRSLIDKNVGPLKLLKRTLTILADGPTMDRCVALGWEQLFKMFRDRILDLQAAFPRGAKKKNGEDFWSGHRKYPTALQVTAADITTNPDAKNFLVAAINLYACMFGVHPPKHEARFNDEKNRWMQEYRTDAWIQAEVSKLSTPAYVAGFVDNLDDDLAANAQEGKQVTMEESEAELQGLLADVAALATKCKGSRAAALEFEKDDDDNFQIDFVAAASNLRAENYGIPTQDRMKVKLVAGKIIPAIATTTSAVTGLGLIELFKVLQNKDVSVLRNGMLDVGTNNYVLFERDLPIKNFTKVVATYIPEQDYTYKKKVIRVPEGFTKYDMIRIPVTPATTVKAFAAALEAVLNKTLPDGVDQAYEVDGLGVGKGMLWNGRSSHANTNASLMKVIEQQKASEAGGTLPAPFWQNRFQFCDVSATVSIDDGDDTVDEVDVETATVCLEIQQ
Nature of the test: Leishmania donovani Ubiquitin Activating Enzyme (LdE1). The conditions noted are these: 30 µM. In kind it is functional.

Test [3] has as its target AMP-activated protein kinase, AMPK (Homo sapiens) (UniProt P54646+O43741+P54619+Q9UGJ0+Q9Y478+Q13131+Q9UGI9). Nature of the test: AMP-dependent Kinase enzyme assay. An in vitro enzyme assay that detects ADP turnover that is directly proportional to AMPK activity. This uses naive AMPK that is activated during the assay with MK-8722. Format: functional. The conditions noted are these: 30 µM.

For test [4], the target named is Sialic acid-binding Ig-like lectin 9 (Homo sapiens) (UniProt Q9Y336). Nature of the test: Hs-Siglec9 ALPHAscreen SOP 20170721. The settings on record: 10 µM.
Sialic acid-binding Ig-like lectin 9 (Homo sapiens), sequence (Q9Y336 whole entry): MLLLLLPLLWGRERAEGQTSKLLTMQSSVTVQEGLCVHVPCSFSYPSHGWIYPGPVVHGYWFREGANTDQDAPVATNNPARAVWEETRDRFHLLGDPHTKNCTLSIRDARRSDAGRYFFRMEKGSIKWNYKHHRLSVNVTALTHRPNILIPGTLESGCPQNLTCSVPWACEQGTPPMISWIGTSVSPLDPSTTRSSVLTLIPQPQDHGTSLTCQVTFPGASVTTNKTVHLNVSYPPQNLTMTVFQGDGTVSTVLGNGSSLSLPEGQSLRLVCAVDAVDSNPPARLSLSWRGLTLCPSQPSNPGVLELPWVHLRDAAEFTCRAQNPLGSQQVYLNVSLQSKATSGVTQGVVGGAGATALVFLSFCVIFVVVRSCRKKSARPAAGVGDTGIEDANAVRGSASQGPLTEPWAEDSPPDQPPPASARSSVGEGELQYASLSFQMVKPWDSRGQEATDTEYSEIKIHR
A further test deals with Trypanosoma cruzi. Nature of the test: Trypanosoma cruzi phosphomannomutase and mannose-1-phosphate guanylyltransferase assay. Format: functional. The settings on record: 10 µM.
Test [5] has as its target T2, Arginase-2, mitochondrial (Homo sapiens) (UniProt P78540).
T2 sequence (whole entry): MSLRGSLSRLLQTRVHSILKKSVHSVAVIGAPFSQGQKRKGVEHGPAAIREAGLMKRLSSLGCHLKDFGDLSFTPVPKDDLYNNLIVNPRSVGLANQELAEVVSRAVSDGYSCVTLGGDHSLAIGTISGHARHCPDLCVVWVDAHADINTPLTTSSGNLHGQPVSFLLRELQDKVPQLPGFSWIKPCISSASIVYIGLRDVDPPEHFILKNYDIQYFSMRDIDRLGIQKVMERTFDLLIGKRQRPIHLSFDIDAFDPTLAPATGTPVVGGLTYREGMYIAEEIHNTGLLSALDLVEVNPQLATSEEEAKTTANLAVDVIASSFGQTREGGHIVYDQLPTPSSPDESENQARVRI
Nature of the test: in vitro enzyme assay to detect the production of urea directly proportional to the activity of Arginase II. Note: in the data most compounds retested in dose-response had high values. Format: functional. The settings on record: 33.3 µM.

The target in test [6] is T3, Proteasome subunit beta (Trypanosoma cruzi) (UniProt O96673).
T3 sequence (whole entry): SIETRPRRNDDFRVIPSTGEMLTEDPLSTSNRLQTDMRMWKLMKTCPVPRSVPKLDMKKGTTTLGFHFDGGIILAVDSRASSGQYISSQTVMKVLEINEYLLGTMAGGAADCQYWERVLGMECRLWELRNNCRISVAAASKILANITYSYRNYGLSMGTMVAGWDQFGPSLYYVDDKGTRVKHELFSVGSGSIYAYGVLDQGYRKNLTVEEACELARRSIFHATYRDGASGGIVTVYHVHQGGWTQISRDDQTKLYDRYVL
Nature of the test: Trypanosoma cruzi proteasome chymotrypsin-like activity (TcProtChymo) assay. Note: in the data most compounds retested in dose-response had high values. Format: functional. The conditions noted are these: 9.37 µM.

The species named for another test is Homo sapiens. Nature of the test: To identify inhibition of the IFN signalling (Jak-Stat) pathway via expression of an eGFP reporter gene under the control of an IFN-stimulated response element (ISRE) containing MxA promoter. In kind it is functional. The conditions noted are these: 30 µM. In general terms: Reporter assays use an easily measured gene product as a stand-in for the process of interest.

Test [7] deals with T4, Tyrosyl-tRNA synthetase, putative (Trypanosoma cruzi (strain CL Brener)) (UniProt Q4DSP6).
T4 sequence (whole entry): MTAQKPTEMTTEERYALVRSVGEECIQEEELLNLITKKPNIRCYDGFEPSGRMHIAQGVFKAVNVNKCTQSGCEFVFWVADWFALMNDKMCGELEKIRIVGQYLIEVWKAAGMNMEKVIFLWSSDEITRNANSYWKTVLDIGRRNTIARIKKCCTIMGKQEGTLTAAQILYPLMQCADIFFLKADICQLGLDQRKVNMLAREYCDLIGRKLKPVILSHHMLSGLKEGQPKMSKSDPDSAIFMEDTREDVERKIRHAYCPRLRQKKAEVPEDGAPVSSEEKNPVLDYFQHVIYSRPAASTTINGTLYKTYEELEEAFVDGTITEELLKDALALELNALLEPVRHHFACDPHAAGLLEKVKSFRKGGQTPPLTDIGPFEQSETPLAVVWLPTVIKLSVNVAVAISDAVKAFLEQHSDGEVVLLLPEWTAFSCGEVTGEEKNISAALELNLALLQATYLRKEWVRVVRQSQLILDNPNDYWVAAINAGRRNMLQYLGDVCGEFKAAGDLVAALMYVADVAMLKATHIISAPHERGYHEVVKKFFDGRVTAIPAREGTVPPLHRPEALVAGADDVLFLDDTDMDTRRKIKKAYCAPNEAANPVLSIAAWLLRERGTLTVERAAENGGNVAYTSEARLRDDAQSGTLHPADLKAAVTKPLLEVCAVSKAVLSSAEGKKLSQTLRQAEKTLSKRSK
Nature of the test: Trypanosoma cruzi tyrosyl tRNA synthetase (TcYRS) _High Tyrosine SOP. Note: in the data most compounds retested in dose-response had high values. Format: functional. The settings on record: 30 µM.

The target of test [8] is T4, Tyrosyl-tRNA synthetase, putative (Trypanosoma cruzi (strain CL Brener)). Nature of the test: Trypanosoma cruzi tyrosyl tRNA synthetase (TcYRS) SOP. The conditions noted are these: 30 µM. In kind it is functional.
Test [9] addresses Chromo domain-containing protein 1 (Saccharomyces cerevisiae (strain ATCC 204508 / S288c) (Baker's yeast)) (UniProt P32657). Nature of the test: ScCHD-1 Enzyme Inhibition Assay. Note: in the data most compounds retested in dose-response had high values. In kind it is functional. The settings on record: 30 µM.

Molecules are shown by their SMILES. For some of these results: Results with a measured potency or affinity are listed apart.

Protein translocase subunit SecA (Escherichia coli (strain K12)), sequence (P10408 whole entry): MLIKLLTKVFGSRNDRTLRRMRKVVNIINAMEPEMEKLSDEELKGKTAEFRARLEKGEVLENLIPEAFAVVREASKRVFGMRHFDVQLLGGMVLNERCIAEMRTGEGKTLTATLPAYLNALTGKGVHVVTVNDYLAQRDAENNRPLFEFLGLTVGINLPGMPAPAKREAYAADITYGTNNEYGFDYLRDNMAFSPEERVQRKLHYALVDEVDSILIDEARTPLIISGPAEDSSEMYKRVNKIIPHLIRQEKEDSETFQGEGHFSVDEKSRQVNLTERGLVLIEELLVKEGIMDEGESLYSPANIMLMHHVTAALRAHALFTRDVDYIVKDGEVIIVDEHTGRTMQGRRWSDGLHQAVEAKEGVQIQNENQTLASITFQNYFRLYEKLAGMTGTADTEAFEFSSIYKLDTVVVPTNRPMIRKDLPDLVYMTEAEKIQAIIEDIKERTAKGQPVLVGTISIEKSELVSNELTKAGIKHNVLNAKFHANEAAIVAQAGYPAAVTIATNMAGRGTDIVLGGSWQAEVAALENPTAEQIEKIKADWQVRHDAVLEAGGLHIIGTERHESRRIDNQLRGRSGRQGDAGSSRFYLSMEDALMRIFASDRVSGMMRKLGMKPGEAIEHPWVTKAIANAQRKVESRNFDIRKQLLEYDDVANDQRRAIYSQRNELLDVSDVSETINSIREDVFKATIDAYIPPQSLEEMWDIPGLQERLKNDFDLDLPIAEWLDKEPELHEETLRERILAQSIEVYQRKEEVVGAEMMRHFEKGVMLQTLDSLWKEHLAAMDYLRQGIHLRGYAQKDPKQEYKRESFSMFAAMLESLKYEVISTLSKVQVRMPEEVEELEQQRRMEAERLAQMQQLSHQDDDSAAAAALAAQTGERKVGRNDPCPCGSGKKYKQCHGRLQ
Chromo domain-containing protein 1 (Saccharomyces cerevisiae (strain ATCC 204508 / S288c) (Baker's yeast)), sequence (P32657 whole entry, the tested form may be a part): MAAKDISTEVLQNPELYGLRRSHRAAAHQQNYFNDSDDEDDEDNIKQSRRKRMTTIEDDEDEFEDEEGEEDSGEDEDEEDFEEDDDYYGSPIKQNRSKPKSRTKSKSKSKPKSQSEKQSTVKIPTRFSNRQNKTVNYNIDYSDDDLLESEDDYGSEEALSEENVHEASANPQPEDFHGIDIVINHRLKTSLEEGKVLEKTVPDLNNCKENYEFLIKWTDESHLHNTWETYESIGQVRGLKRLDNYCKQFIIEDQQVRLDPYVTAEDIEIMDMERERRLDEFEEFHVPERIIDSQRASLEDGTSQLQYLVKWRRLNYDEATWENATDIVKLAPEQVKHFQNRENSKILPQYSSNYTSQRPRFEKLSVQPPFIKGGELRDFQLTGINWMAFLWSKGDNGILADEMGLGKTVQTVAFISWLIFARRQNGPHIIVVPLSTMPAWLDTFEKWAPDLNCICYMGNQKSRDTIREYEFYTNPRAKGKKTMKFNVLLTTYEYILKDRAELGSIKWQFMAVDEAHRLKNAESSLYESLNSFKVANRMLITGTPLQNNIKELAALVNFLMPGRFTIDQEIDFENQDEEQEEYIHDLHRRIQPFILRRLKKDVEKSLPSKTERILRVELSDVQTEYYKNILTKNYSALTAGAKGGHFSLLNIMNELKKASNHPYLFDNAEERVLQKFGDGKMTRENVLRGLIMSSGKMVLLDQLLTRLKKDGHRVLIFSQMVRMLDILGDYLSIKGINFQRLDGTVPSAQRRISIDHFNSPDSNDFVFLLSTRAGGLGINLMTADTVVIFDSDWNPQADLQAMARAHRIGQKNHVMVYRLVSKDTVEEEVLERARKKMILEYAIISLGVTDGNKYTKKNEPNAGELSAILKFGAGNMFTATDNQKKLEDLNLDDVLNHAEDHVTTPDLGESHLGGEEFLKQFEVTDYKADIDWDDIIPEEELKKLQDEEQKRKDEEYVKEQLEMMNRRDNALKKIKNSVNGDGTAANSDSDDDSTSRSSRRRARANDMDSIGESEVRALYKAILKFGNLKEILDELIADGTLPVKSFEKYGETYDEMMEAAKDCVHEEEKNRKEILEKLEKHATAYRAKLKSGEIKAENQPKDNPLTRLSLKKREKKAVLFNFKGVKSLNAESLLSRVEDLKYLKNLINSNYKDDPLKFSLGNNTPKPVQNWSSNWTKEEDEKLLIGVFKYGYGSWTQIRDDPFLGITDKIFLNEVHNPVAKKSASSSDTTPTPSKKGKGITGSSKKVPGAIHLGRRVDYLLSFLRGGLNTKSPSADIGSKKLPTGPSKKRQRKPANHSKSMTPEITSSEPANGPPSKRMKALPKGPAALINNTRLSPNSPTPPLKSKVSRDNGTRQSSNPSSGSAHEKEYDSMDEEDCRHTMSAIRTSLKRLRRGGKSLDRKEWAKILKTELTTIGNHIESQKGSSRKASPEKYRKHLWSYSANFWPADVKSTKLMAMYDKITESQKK

Regarding `Cc1noc([C@H]2C[C@@H]3CCN(CC4CC4)C[C@H]3O2)n1`, the Percent Effect was -4.27% in test [1]; 7.79% in test [2]; 4.66% in [3]; 0.715% in test [4]; -1.48% in the test on Trypanosoma cruzi; -0.645% in test [5]. The Percent Effect in [6] was 3.13%; in the test listed under Homo sapiens, 4.2%; in test [7] it was -1.06%; in [8], 3.85%; in test [9], -3.28%.

As to `CN(C)C(=O)CN1CCC2(CCN(Cc3nccs3)CC2)C1=O`, the Percent Effect in test [1] is -0.585%; in test [2], 10.7%; in [3], 0.545%; in [4], -5.07%; in the test on Trypanosoma cruzi, -9.46%; in test [5], -60.4%. Also, the Percent Effect in [6] was 12.5%; in the test filed under Homo sapiens, 13.1%; in [7], -12.5%; in test [8] it was 5%; in test [9], -7.73%.

For `COC(=O)c1cccn1C1CCN(C(=O)c2cc(F)ccc2F)CC1`, the Percent Effect in test [1] is -4.16%; in test [2], 13%; in [3] it was 1.19%; in test [4], 0.495%; in the test with Trypanosoma cruzi, 4.87%; in test [5], -6.76%. Besides, the Percent Effect is 3.04% in [6]; 19.8% in the test listed under Homo sapiens; 5.83% in [7]; 14.6% in [8]; -9.49% in test [9].

As to `CN(Cc1ccsc1)C(=O)CS(=O)(=O)Cc1ccc(Cl)c(Cl)c1`, the Percent Effect in [1] was -1.27%; in [2], -5.2%; in [3], 10.5%; in test [4], -5.21%; in the test with Trypanosoma cruzi, 7.15%; in test [5] it was 0.21%. Besides, the Percent Effect was 15.6% in [6]; 7.44% in the test filed under Homo sapiens; -13.3% in [7]; 0% in test [8]; -13.1% in test [9].

Consider `CN(C)C(=O)c1ccc2c(c1)N(C)C(CC(=O)NCc1ccno1)CO2` (stereo not drawn), for which the Percent Effect was -0.872% in [1]; 6.94% in test [2]; -9.68% in test [3]; 0.254% in test [4]; 1.85% in the test with Trypanosoma cruzi; 15% in test [5]. The Percent Effect in test [6] is 20.7%; in the test filed under Homo sapiens, 18.1%; in test [7], 7.37%; in [8], 10.3%; in [9], -2.72%.

Regarding `CCN(C(=O)CCCOc1ccccc1F)c1ccncc1`, the Percent Effect in test [1] was -5.32%; in [2], 18.4%; in [3], -2.56%; in test [4], 5.73%; in the test with Trypanosoma cruzi, 5.36%; in test [5], -20.1%. The Percent Effect was 10.1% in test [6]; 11.9% in the test filed under Homo sapiens; 5.32% in [7]; 7.79% in test [8]; -5.44% in test [9].

As for `COc1ccc(CNC(=O)N(Cc2ccc(F)cc2F)C2CC2)cn1`, the Percent Effect in test [1] was -6.72%; in test [2], 15.2%; in [3], -2.76%; in test [4], 9.29%; with Trypanosoma cruzi, 5.95%; in test [5], -0.76%. For the same molecule, the Percent Effect in [6] was 0.737%; in the test listed under Homo sapiens, 8.63%; in test [7] it was 3.45%; in test [8], 21.5%; in [9], -7.42%.

On to `COCC1CCCN(C(=O)c2cc(Cn3ccc4ccccc43)[nH]n2)C1` (stereo not drawn), for which the Percent Effect in test [1] was -5.5%; in test [2], -7.79%; in test [3] it was 0.36%; in [4], 11.2%; with Trypanosoma cruzi, 8.75%; in test [5], -81.4%. Moreover, the Percent Effect in test [6] is -0.666%; in the test filed under Homo sapiens, -41.3%; in test [7] it was 14%; in test [8], 18.5%; in [9], 127%.
